# According to the supplement of paper PMC9694430:
# What was measured:
# Assay in all cases: thermal shift delta Tm vs DMSO control; higher = stronger stabilization (binding)
# Conditions in all cases: 12.5 µM; protein concentration 2 µM
# LOC_OS02G45750-cb003 = tested on: LOC_OS02G45750-cb003
# Outline: (§1)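 Compounds dissolved in DMSO were added to purified rice kinase domain constructs, which had been expressed in E. coli, for differential scanning fluorimetry. Each well held 19.5 μl of 2 μM kinase in 100 mM potassium phosphate pH 7.5, 150 mM NaCl, 10% glycerol and 5 × SYPRO Orange. Fluorescence was followed from 25°C to 95°C at a rate of 0.05°C/s. Shifts in Boltzmann-fitted melting temperature are triplicate means relative to DMSO-only protein.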
# LOC_OS02G54510-cb004 = tested on: LOC_OS02G54510-cb004
# Outline: as §1
# LOC_OS03G04050-cb001 = tested on: LOC_OS03G04050-cb001
# Outline: as §1
# LOC_OS03G12390-cb001 = tested on: LOC_OS03G12390-cb001
# Outline: as §1
# LOC_OS03G27990-cb004 = tested on: LOC_OS03G27990-cb004
# Outline: as §1
# LOC_OS03G50450-cb001 = tested on: LOC_OS03G50450-cb001
# Outline: as §1
# LOC_OS03G50810-cb003 = tested on: LOC_OS03G50810-cb003
# Outline: as §1
# LOC_OS04G35114-cb001 = tested on: LOC_OS04G35114-cb001
# Outline: as §1
# LOC_OS04G38480-cb003 = tested on: T1, LOC_OS04G38480-cb003
# T1 sequence (whole entry): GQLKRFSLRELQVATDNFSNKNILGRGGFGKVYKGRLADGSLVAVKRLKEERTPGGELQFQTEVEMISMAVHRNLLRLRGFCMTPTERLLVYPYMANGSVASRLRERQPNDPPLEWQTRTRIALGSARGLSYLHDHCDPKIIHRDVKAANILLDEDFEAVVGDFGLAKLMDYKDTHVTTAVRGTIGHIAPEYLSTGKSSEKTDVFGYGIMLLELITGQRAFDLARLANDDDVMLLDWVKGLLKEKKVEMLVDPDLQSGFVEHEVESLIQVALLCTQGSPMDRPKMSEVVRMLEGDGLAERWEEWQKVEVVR
# Outline: as §1
# LOC_OS04G41100-cb001 = tested on: T2, LOC_OS04G41100-cb001
# T2 sequence (whole entry): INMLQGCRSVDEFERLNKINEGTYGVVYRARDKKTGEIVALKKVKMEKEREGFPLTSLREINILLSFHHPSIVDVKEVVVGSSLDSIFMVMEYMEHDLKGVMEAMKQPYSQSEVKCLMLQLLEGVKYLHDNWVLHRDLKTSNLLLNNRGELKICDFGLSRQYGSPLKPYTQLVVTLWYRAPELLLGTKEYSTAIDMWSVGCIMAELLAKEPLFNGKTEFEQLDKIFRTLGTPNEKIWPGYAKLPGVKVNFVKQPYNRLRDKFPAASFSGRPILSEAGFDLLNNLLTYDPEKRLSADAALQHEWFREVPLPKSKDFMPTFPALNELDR
# Outline: as §1
# LOC_OS04G57630-cb004 = tested on: LOC_OS04G57630-cb004
# Outline: as §1
# LOC_OS05G07850-cb002 = tested on: LOC_OS05G07850-cb002
# Outline: as §1
# LOC_OS05G16824-cb004 = tested on: LOC_OS05G16824-cb004
# Outline: as §1
# LOC_OS05G28520-cb001 = tested on: LOC_OS05G28520-cb001
# Outline: as §1
# LOC_OS05G30820-cb001 = tested on: LOC_OS05G30820-cb001
# Outline: as §1
# LOC_OS05G43570-cb004 = tested on: LOC_OS05G43570-cb004
# Outline: as §1
# LOC_OS06G16330-cb003 = tested on: LOC_OS06G16330-cb003
# Sequence of LOC_OS06G16330-cb003 (as listed by the source): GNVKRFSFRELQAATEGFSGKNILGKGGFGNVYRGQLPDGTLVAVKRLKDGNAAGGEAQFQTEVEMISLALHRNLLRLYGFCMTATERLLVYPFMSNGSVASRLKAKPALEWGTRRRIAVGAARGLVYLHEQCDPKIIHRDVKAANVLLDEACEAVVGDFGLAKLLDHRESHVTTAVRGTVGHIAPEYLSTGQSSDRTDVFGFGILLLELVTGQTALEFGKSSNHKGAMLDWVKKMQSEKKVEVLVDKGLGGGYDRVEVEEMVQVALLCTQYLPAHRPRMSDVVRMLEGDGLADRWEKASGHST
# Outline: as §1
# LOC_OS06G22820-cb001 = tested on: T3, LOC_OS06G22820-cb001
# T3 sequence (whole entry): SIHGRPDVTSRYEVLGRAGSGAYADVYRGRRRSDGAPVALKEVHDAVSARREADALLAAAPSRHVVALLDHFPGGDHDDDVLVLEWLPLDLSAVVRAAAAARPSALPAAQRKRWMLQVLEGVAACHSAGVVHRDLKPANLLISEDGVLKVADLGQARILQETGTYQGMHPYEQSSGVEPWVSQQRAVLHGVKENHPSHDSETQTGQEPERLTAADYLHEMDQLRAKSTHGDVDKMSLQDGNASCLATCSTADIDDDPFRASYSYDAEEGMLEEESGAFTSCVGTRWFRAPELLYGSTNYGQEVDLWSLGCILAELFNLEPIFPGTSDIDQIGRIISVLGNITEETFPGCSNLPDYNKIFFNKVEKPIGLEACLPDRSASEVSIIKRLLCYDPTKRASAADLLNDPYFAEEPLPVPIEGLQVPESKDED
# Outline: as §1
# LOC_OS07G06570-cb004 = tested on: LOC_OS07G06570-cb004
# Outline: as §1
# LOC_OS07G07230-cb001 = tested on: LOC_OS07G07230-cb001
# Outline: as §1
SMILES,thermal shift delta Tm (LOC_OS02G45750-cb003) [°C],thermal shift delta Tm (LOC_OS02G54510-cb004) [°C],thermal shift delta Tm (LOC_OS03G04050-cb001) [°C],thermal shift delta Tm (LOC_OS03G12390-cb001) [°C],thermal shift delta Tm (LOC_OS03G27990-cb004) [°C],thermal shift delta Tm (LOC_OS03G50450-cb001) [°C],thermal shift delta Tm (LOC_OS03G50810-cb003) [°C],thermal shift delta Tm (LOC_OS04G35114-cb001) [°C],thermal shift delta Tm (LOC_OS04G38480-cb003) [°C],thermal shift delta Tm (LOC_OS04G41100-cb001) [°C],thermal shift delta Tm (LOC_OS04G57630-cb004) [°C],thermal shift delta Tm (LOC_OS05G07850-cb002) [°C],thermal shift delta Tm (LOC_OS05G16824-cb004) [°C],thermal shift delta Tm (LOC_OS05G28520-cb001) [°C],thermal shift delta Tm (LOC_OS05G30820-cb001) [°C],thermal shift delta Tm (LOC_OS05G43570-cb004) [°C],thermal shift delta Tm (LOC_OS06G16330-cb003) [°C],thermal shift delta Tm (LOC_OS06G22820-cb001) [°C],thermal shift delta Tm (LOC_OS07G06570-cb004) [°C],thermal shift delta Tm (LOC_OS07G07230-cb001) [°C]
Cn1cc(/C=C2\C(=O)Nc3cccnc32)c2ccccc21,11.3,0.63,0.83,3.11,1.64,4,3.46,6.79,3.05,0.74,2.07,9.12,10.2,0.86,0.81,0.41,7.67,0.62,1.66,0.42
Cc1c[nH]c(/C=C2\C(=O)Nc3ccccc32)c1CCC(=O)O,2.76,0.94,0.06,8,0.79,4.67,2.36,8.73,3.46,0.43,0.5,6.66,7.29,0.67,2.14,0.11,9.94,0.18,0.84,0.79
Cn1cnc2c(F)c(Nc3ccc(Br)cc3F)c(C(=O)NOCCO)cc21,0.6,0.05,0.71,0.19,0.4,0.43,0.44,0,1.48,0.46,0.45,1.86,-1.71,0.55,0.44,0.51,-0.03,0.61,1.32,-0.18
CC(C)Oc1ccc(-c2nn([C@@H](C)c3oc4ccc(F)cc4c(=O)c3-c3cccc(F)c3)c3ncnc(N)c23)cc1F,-0.54,0.17,0.23,-0.28,0.5,-0.25,0.13,1.09,1.36,0.19,0.05,-1,-4.89,0.51,0.43,0.51,0.01,0.62,1.08,-0.07
O=C1NC(=O)[C@@H](c2cn3c4c(cccc24)CCC3)[C@@H]1c1c[nH]c2ccccc12 [Tivantinib (ARQ 197)],0.51,0.03,0.44,-0.01,0.43,0.17,0.07,0.51,0.13,0.36,0.47,0.25,-2.47,0.49,0.62,0.57,0.29,0.65,0.51,0.56
Cc1cccc(Nc2nc(NC3CCCCC3N)ncc2C(N)=O)c1 (stereo not given),0.65,1.67,0.03,2.43,3.15,4.23,1.34,0.3,1.83,0.73,0.83,7.79,5.17,0.36,2.02,0.63,6.85,0.81,1.04,0.47
COc1ccc(CNC(=O)Nc2ncc([N+](=O)[O-])s2)cc1,0.37,-0.05,0.67,0.15,0.48,0.41,0.22,0.93,1.93,0.59,-0.18,-0.24,0.88,1.04,0.63,0.59,0.38,0.52,0.68,0.25
C1=N/C2=N/c3ccc(OCCN4CCCC4)c(c3)COC/C=C/COCc3cccc(c3)C(=C1)N2 [Pacritinib (SB1518)],8.5,3.05,0.14,4.32,4.35,3.76,7.67,10.9,3.66,5.39,4.36,12.8,7.5,3.33,0.55,0.68,10.1,0.41,1.64,0.85
Cc1nc(-c2cn3c(n2)-c2ccc(-c4cnn(C(C)(C)C(N)=O)c4)cc2OCC3)n(C(C)C)n1 [Taselisib (GDC 0032)],1.34,0.17,0.54,-0.31,0.3,0.34,-0.05,0.68,0.83,0.38,0.16,0.89,0.74,0.19,0.59,0.36,-0.08,0.16,1.28,0.87
O=C(/C=C/c1ccc(O)c(O)c1)c1ccc(O)cc1O [Butein],2.94,0.39,1.9,3.8,1.75,2.26,2.72,3.66,3.43,2.09,2.45,8.49,4.48,1.45,0.81,1.93,4.87,2.16,1.46,0.82
CC(=O)c1c(C)c2cnc(Nc3ccc(N4CCNCC4)cn3)nc2n(C2CCCC2)c1=O,6.05,0.3,0.22,5.44,2.08,0.53,2.97,3.19,1.9,1.04,0.52,5.93,5.52,0.05,0.23,0.31,4.77,-0.1,0.7,0.73
Nc1nccc(Oc2ccc(NC(=O)c3c[nH]cc(-c4ccc(F)cc4)c3=O)cc2F)c1Cl,1.54,0.77,0.58,0.55,0.24,0.31,1.15,0.58,2.79,3.39,1.51,14.9,-0.78,0.3,0.92,1.01,6.76,0.86,0.57,0.36
C=CC(=O)Nc1cccc(Oc2nc(Nc3ccc(N4CCN(C)CC4)cc3)ncc2Cl)c1,3.96,0.5,0.53,3.42,2.49,1.35,4.77,3.8,1.67,1.1,1.97,11.6,8.96,4.43,1.14,0.72,5.65,0.76,0.79,1.03
